44 compounds from PubChem BioAssay AID2685 (National Center for Advancing Translational Sciences (NCATS), 2010) can be followed below.

About 2,100 (0.66%) of roughly 320,000 compounds were called active. Not shown: some 53% with an inconclusive outcome. The sample holds actives, similar compounds and a random draw of the others, so the mix is not that of the screen. The call rests on the fitted dose curve; in most records, active means well fitted inhibition curve with a large enough effect in the signal ratio, with a control signal flat (not every such curve was filed as active); inconclusive means small, poorly fitted or top-dose-only effect, or effect the other way, or a change in a side signal; inactive means flat fitted curve, though single readings scatter; the % refers to the signal ratio.
Potency means the concentration at half of the fitted maximal effect.

The assay can be described thus: qHTS Assay for Lipid Storage Modulators in Drosophila S3 Cells.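 On cell number change: cells counted by Cell Tracker Red CMTPX staining in the red channel.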 On lipid storage change, negative = inhibition: on the % scale 0 is the no-effect control and ±100 the full control effect. To be noted: BODIPY lipid droplet fluorescence, 18-24 h, cells fed with added oleic acid; cell number change: measured here: cell count max response; series mostly up to 46.1 µM; lipid storage change, negative = inhibition: at the top concentration. A digest of the protocol: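 Drosophila S3 cells loaded with oleic acid (400 uM, as added) and compounds at several concentrations; lipid droplets imaged by 488-nm laser-scanning cytometry, 500–530 nm intensity and object ratio to cell channel. Percent activity normalized to 20 uM Triacsin C.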
On the technique in general: In qHTS, concentration-response curves come from the screen itself.
For `COc1ccc(CNC(=O)C2CCCN(S(=O)(=O)c3cnc[nH]3)C2)cc1` (stereo unspecified), the Potency is 8.2 µM (active) and the cell number change is -8.84%. On the same counts, the results for `CCOC(=O)N=S(N)(=O)c1ccccc1` (stereo unspecified) are 14.6 µM (active) and -1.15%. `CCCN(CCC)Cc1c(C(=O)N/N=C/c2ccco2)nnn1-c1nonc1N`: the “lipid storage change, negative = inhibition” value was 4.78% (inactive) and the cell number change was 1.25%. On the same counts, the results for `COc1ccc(S(=O)(=O)N(C)c2ccc(C(=O)N3CCCC3)cc2)cc1` are 14.8% (inactive) and 18.3%.

As for `CCC1CN(C(=O)N2CCC(C(=O)NCc3ccccc3OC)CC2)c2ccccc2O1` (stereo unspecified), the “lipid storage change, negative = inhibition” value was -7.34% (inactive) and the cell number change was found to be 16.5%. In the case of `CCN(CC)c1nc(-c2ccc(Cl)cc2)cc(C(F)(F)F)c1C#N`, the “lipid storage change, negative = inhibition” value was 21% (inactive) and the cell number change was -4.2%. In the case of `O=C(NCCOc1nc(N2CCCCC2)nc(N2CCCCC2)n1)Nc1ccccc1`, the “lipid storage change, negative = inhibition” value is -1.62% (inactive) and the cell number change was 0.327%. Take `CC1CCCCN1C(=O)/C(=C\c1ccccc1)c1ccccc1` (stereo unspecified): the “lipid storage change, negative = inhibition” value was -10.3% (inactive) and the cell number change was found to be 7.23%. Regarding `CCN1CCN(c2ccc(S(=O)(=O)N3CCCCC3)cc2NC(=O)c2ccc(F)cc2)CC1`, the “lipid storage change, negative = inhibition” value is 16% (inactive). Regarding `CCOCCCN1CN(S(=O)(=O)c2ccc(Cl)cc2)c2nc3ccccc3nc21`, the “lipid storage change, negative = inhibition” value is 14.5% (inactive) and the cell number change is -11.9%. Take `NC1=NC(=O)C(CC(=O)c2ccc(Cl)cc2)S1` (stereo unspecified): the compound was called inactive and the cell number change came out at -1.82%.

As to `Cc1nn(C)c(C)c1/C=N/NC(=O)CCn1nc(C)c([N+](=O)[O-])c1C`, the “lipid storage change, negative = inhibition” value was 9.31% (inactive) and the cell number change stood at -10.6%. As to `Cc1cccc(NC(=O)Nc2ccccc2)n1`, the “lipid storage change, negative = inhibition” value is -0.183% (inactive) and the cell number change came out at -19.9%. Regarding `CCC1CCCCN1C(=O)CNCC1CCCO1` (stereo unspecified), the “lipid storage change, negative = inhibition” value was 20.4% (inactive) and the cell number change is 14.6%.

Regarding `COC(=O)CC(NC(=O)C1CC1)c1ccc2c(c1)OCO2` (stereo unspecified), the “lipid storage change, negative = inhibition” value is 4.85% (inactive).

Turning to `O=C(N/N=C/c1ccco1)c1cc(-c2ccccc2)nc2ccccc12`, the Potency is 29.1 µM (active) and the cell number change is -7.31%. As for `CCOc1ccccc1C(=O)N1CCC(n2nnc3cc(C(F)(F)F)ccc32)CC1`, the call was inactive. Consider `COc1ccc(CC(=O)NNC(=O)CSc2nnc(C)n2-c2ccccc2)cc1`, for which the result was inactive and the cell number change was -9.57%. With `CCOC(=O)N1CCN(C(=O)c2ccc(Cn3c(=S)[nH]c4cc(OCC)c(OCC)cc4c3=O)cc2)CC1`, the “lipid storage change, negative = inhibition” value is 7.39% (inactive). In the case of `CC(=O)c1ccc(NC(=O)c2ccc(CSc3ccccc3)o2)cc1`, the “lipid storage change, negative = inhibition” value is 15.1% (inactive) and the cell number change was found to be 3.7%.

With `Cc1cccc(NC(=O)C2CCCN2C(=O)NC2CCCCC2)c1` (stereo unspecified), the cell number change is -1.91% and the lipid storage change, negative = inhibition was 9.23% [at 9.22 µM] (inactive). Consider `COc1cccc(NC(=O)Cn2nnc(C(=O)NCCc3ccccc3)c2N)c1`, for which the Potency is 20.6 µM (active) and the cell number change was 2.67%.

For the compound `CCC(=O)NC1(Cc2ccc(O)cc2)CCCCC1`, the “lipid storage change, negative = inhibition” value was -26.5% (inactive) and the cell number change was determined as -37.5%. On to `O=C1c2ccccc2C(=O)c2c1cccc2N1CCN(Cc2ccccc2)CC1`, for which the Potency was 18.4 µM (active).

Turning to `O=C(Nc1ccc2oc(-c3cccnc3)nc2c1)c1ccc([N+](=O)[O-])o1`, the Potency was 3.66 µM (active) and the cell number change is -27.4%. As to `O=C(Nc1ccc(Cl)cc1)C1CCCN(c2ncnc3c2nc2n3CCCCC2)C1` (stereo unspecified), the compound was called inactive and the cell number change is -19.1%. In the case of `CC1CN(S(=O)(=O)c2ccc(C(=O)Nc3nnc(-c4ccccn4)o3)cc2)CC(C)O1` (stereo unspecified), the “lipid storage change, negative = inhibition” value is -3.48% (inactive) and the cell number change is 10.4%. For `CCOc1ccc(S(=O)(=O)Oc2ccc3ccccc3c2)cc1`, the “lipid storage change, negative = inhibition” value is -14.9% (inactive) and the cell number change came to -10%. Consider `CC(=O)n1cc([C@@H]2C=C(C(=O)NCc3ccccc3)O[C@H](OCCCCO)C2)c2ccccc21`, for which the “lipid storage change, negative = inhibition” value was -13% (inactive) and the cell number change was -1.9%. `CN(C(=O)COC(=O)CCc1nc2ccccc2c(=O)[nH]1)C1CCS(=O)(=O)C1` (stereo unspecified): the “lipid storage change, negative = inhibition” value was -17.9% (inactive) and the cell number change was found to be -1.94%. `COc1ccc(-c2csc3nc(C(C)(C)C)oc(=O)c23)cc1OC`: the “lipid storage change, negative = inhibition” value is -1.34% (inactive) and the cell number change was 0.241%. As for `COc1cc(NC(=S)NCc2cccnc2)cc(OC)c1OC`, the “lipid storage change, negative = inhibition” value was 7.12% (inactive) and the cell number change was 5.48%. Regarding `COc1ccccc1C1NC(=O)NC(C)=C1C(C)=O` (stereo unspecified), the Potency was 14.6 µM (active) and the cell number change is 6.66%. The corresponding values for `Cc1ccc(S(=O)(=O)NCCCC(=O)N2CCC(C)CC2)cc1` are 16.4 µM (active) and -15.3%. In the case of `Cc1c(C(=O)N2CCN(S(=O)(=O)c3cc(F)ccc3F)CC2)oc2ccccc12`, the “lipid storage change, negative = inhibition” value is 16.3% (inactive) and the cell number change is -12.2%. Consider `Cn1c(=O)oc2cc(S(=O)(=O)Nc3ccccc3)ccc21`, for which the cell number change was found to be -3.03% and the lipid storage change, negative = inhibition is -3.68% [at 9.22 µM] (inactive). Regarding `O=C1/C(=C\c2ccccc2)CCc2c1[nH]c1ccccc21`, the outcome was inactive. On to `Cc1ccc(OCC(=O)n2cnnc2N)c(C)c1`, for which the “lipid storage change, negative = inhibition” value was 16.4% (inactive) and the cell number change came out at -14.9%. For `CCN(CC)C(=O)C1CCN(S(=O)(=O)c2ccc(-n3cnnn3)cc2)CC1`, the result was inactive and the cell number change is 1.39%. For the compound `O=C(c1cc(-c2ccc(O)cc2)on1)N1CCN(c2ccc(F)cc2)CC1`, the “lipid storage change, negative = inhibition” value was 5.87% (inactive) and the cell number change worked out at -16.1%.

Consider `CCOC(=O)/C(C#N)=C(/C)c1ccc(OC)cc1`, for which the outcome was inactive. Consider `CC1(C)CC(=O)C(CC(=O)NC(=O)NCc2ccccc2)=C(O)C1`, for which the “lipid storage change, negative = inhibition” value is 0.0826% (inactive) and the cell number change was 9.3%. On the same counts, the results for `O=C(CN(C(=O)c1ccc(Cl)cc1)N1C(=O)C2C3C=CC(C3)C2C1=O)c1cccs1` (stereo unspecified) are 5.92% [at 9.22 µM] (inactive) and -8.51%. For `COC(C(=O)Nc1ccnn1C1CCN(Cc2ccccn2)CC1)c1ccccc1` (stereo unspecified), the “lipid storage change, negative = inhibition” value was -3.44% (inactive) and the cell number change was determined as -9.38%.
